We go through five compounds from PubChem BioAssay.

The source made the active and inactive calls.

Assay [1] can be described thus: small molecules captured by biotinylated probe aFSTL3 – biochemical, small-molecule microarray, fluorescence 635/667, stem cell growth factor project, primary screen (AID 1064).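 Further: measures binding of the biotinylated anti-FSTL3 antibody to printed compounds.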 The note with it: higher = more signal.
Assay [2] is described as follows: binders from COS7 lysate, DM2A8 probe, primary screen, torsin A project, cell lysate, small-molecule microarray, fluorescence 635/667 (AID 1065). The note with it: higher = more signal, COS7 lysate expressing mutant human TOR1A.
The nature of assay [3]: small molecules captured by biotinylated probe aFGF2 – biochemical, small-molecule microarray, fluorescence 635/667, stem cell growth factor project, primary screen (AID 1067).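 Further: measures binding of biotinylated aFGF2 protein to printed compounds on slides; z-score merges feature fluorescence and signal-to-noise across triplicate slides.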 The note with it: higher = more signal.
Assay [4] is described as follows: small molecules captured by biotinylated probe aFGF10 – biochemical, small-molecule microarray, fluorescence 635/667, stem cell growth factor project, primary screen (AID 1071).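 Further: score merges 667 nm spot intensity and signal to noise from triplicate slides.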 The following applies: higher = more signal.
Assay [5] deals with Neurogenic locus notch homolog protein 2 (Homo sapiens) (UniProt Q04721). Put plainly: small molecules binding Notch2 protein – biochemical, small-molecule microarray, 635 nm fluorescence, stem cell growth factors, primary screen (AID 1073). The following applies: higher = more signal.
For assay [6], the target named is Pro-neuregulin-1, membrane-bound isoform (Homo sapiens) (UniProt Q02297). As to the kind of experiment: small molecules binding neuregulin-1 protein – biochemical, small-molecule microarray, fluorescence 635/667, psychiatric disease protein project, primary screen (AID 1075).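 Further: score combines 667 nm spot fluorescence with signal to noise.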 The following applies: NRG1 binding, 635 nm fluorescence, higher = more signal.
In assay [7] the test system is Neuregulin-1 EGF-like domain. Put plainly: small molecules binding NRG1 EGF domain – biochemical, small-molecule microarray, 635 nm fluorescence, primary screen (AID 1081).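 Further: binding of the protein to compounds printed on small-molecule microarray slides.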 The note with it: higher = more signal.
Assay [8] can be described thus: FRG1 expression reporter modulators in myotubes – cell-based, C2C12 myotubes, firefly/Renilla luciferase, luminescence, FRG1 inhibition for FSHD, primary screen (AID 1084). The following applies: FRG1 promoter luciferase, higher = more signal, called active from +8 up or from −8 down.
The nature of assay [9]: small molecules captured by biotinylated probe aFST – biochemical, small-molecule microarray, fluorescence 635/667, stem cell growth factor project, primary screen (AID 1086).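 Further: score merges 667 nm fluorescence with signal-to-noise of each printed compound spot.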 The following applies: higher = more signal.
Assay [10] can be described thus: binders of probe aHhip on microarray, primary screen, stem cell growth factor project, biochemical, small-molecule microarray, fluorescence 635/667 (AID 1087).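 Further: score merges spot fluorescence at 667nm with spot signal to noise ratio.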 The following applies: higher = more signal.
Assay [11] has as its system PRMT1 (protein arginine N-methyltransferase 1). As to the kind of experiment: small molecules binding arginine methyltransferase PRMT1 – biochemical, small-molecule microarray, 635 nm fluorescence, primary screen (AID 1088).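 Further: binding of Prmt1 protein to compounds spotted on small-molecule microarray slides.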 The note with it: higher = more signal.
Assay [12] can be described thus: growth effects on S. cerevisiae YJM789 – YJM789 clinical isolate, OD600, 24 h, basal, primary screen (AID 1089).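 Further: growth of clinical yeast isolate S. cerevisiae YJM 789 seeded 1000 cells per well; test concentration not given here.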 The note with it: higher = more signal, called active from +8 up or from −8 down.
Assay [13] is described as follows: S. pombe growth modifiers, basal conditions – strain 972, OD600, 24 h, no modulator, primary screen (AID 1090).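 Further: basal condition with compound alone and no growth modifier present; test concentration not given here.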 The note with it: S. pombe 972 growth, higher = more signal, called active from +8 up or from −8 down.
Assay [14] in a line: budding yeast growth modifiers under rapamycin – strain BY4716, OD600, 96 h, primary screen (AID 1091). Further: test concentration not given here. The following applies: S. cerevisiae BY4716 + rapamycin, higher = more signal, called active from +8 up or from −8 down.
The target in assay [15] is Torsin-1A-interacting protein 2 (Homo sapiens) (UniProt Q8NFQ8). As to the kind of experiment: small molecules binding lysate-expressed LULL1 – cell lysate, human LULL1 lysate, 635/667 nm fluorescence, primary screen (AID 1092).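 Further: score merges per-feature 667 nm fluorescence with signal-to-noise.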 The note with it: small-molecule microarray, hLULL1 lysate binding, 635 nm fluorescence; higher = more signal.
The nature of assay [16]: optical density change of DRC41 E. coli – strain DRC41, OD650, 24 h, E. coli filamentation project, primary screen (AID 1093).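 Further: MC1000 strain lacking acrAB efflux and sulA so SOS filamentation is blocked; test concentration not given here.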 The note with it: E. coli DRC41 growth, higher = more signal, called active from +8 up or from −8 down.
Assay [17] is described as follows: probe aLefty2 binding to arrayed compounds – biochemical, biotinylated probe, 635/667 nm fluorescence, primary screen (AID 1094).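 Further: score merges spot fluorescence near 667 nm with spot signal-to-noise ratio.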 The note with it: small-molecule microarray, higher = more signal.
Assay [18] relates to Noggin (protein binding on small-molecule microarray). As to the kind of experiment: small molecules binding Noggin protein – biochemical, 635/667 nm fluorescence, primary screen (AID 1095).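 Further: score merges 667 nm feature fluorescence with signal to noise over triplicate slides.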 The note with it: 635 nm fluorescence, higher = more signal.
Assay [19] deals with Neurogenic locus notch homolog protein 3 (Homo sapiens) (UniProt Q9UM47). Put plainly: small molecules binding NOTCH3 protein – biochemical, 635/667 nm fluorescence, primary screen (AID 1096). The following applies: small-molecule microarray, 635 nm fluorescence, higher = more signal.
The nature of assay [20]: probe aEGFR binding to arrayed compounds – biochemical, biotinylated probe, 635/667 nm fluorescence, primary screen (AID 1097).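 Further: probe is a biotinylated anti-EGFR antibody binding compounds printed on slides; score combines fluorescence near 667 nm and signal to noise of each spot.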 The following applies: small-molecule microarray, higher = more signal.

Chain of Pro-neuregulin-1, membrane-bound isoform (Homo sapiens) (Q02297 whole entry, looked up, the tested form may be a part, canonical isoform): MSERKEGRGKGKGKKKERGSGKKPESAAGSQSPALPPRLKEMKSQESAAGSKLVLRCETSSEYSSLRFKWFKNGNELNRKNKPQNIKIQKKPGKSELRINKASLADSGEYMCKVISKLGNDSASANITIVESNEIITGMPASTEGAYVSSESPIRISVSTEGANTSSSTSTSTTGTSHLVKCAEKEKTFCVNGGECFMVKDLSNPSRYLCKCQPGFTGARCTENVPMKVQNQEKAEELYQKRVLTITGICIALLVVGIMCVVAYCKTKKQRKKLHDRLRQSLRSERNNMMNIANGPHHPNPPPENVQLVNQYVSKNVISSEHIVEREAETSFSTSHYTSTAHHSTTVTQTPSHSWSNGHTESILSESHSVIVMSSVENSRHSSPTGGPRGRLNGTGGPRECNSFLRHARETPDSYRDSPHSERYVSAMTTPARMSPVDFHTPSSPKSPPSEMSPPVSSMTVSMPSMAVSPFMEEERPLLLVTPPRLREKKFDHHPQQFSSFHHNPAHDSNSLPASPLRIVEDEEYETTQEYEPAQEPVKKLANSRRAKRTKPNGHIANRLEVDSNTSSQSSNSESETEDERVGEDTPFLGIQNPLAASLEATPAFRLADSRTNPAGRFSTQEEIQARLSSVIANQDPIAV
Chain of Torsin-1A-interacting protein 2 (Homo sapiens) (Q8NFQ8 whole entry, looked up): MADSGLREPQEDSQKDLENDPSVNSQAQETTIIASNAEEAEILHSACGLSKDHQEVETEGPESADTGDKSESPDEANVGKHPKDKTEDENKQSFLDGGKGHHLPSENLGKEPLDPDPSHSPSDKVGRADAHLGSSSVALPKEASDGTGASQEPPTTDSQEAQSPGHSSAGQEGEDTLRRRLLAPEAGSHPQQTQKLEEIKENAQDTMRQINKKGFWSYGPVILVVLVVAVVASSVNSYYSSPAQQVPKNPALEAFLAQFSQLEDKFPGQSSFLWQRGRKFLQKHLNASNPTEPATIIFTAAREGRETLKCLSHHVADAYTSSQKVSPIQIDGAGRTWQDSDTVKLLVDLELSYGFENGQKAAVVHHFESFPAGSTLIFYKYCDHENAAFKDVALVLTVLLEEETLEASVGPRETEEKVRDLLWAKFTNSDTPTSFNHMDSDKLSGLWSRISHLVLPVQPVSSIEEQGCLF
Chain of Neurogenic locus notch homolog protein 3 (Homo sapiens) (Q9UM47 whole entry, looked up): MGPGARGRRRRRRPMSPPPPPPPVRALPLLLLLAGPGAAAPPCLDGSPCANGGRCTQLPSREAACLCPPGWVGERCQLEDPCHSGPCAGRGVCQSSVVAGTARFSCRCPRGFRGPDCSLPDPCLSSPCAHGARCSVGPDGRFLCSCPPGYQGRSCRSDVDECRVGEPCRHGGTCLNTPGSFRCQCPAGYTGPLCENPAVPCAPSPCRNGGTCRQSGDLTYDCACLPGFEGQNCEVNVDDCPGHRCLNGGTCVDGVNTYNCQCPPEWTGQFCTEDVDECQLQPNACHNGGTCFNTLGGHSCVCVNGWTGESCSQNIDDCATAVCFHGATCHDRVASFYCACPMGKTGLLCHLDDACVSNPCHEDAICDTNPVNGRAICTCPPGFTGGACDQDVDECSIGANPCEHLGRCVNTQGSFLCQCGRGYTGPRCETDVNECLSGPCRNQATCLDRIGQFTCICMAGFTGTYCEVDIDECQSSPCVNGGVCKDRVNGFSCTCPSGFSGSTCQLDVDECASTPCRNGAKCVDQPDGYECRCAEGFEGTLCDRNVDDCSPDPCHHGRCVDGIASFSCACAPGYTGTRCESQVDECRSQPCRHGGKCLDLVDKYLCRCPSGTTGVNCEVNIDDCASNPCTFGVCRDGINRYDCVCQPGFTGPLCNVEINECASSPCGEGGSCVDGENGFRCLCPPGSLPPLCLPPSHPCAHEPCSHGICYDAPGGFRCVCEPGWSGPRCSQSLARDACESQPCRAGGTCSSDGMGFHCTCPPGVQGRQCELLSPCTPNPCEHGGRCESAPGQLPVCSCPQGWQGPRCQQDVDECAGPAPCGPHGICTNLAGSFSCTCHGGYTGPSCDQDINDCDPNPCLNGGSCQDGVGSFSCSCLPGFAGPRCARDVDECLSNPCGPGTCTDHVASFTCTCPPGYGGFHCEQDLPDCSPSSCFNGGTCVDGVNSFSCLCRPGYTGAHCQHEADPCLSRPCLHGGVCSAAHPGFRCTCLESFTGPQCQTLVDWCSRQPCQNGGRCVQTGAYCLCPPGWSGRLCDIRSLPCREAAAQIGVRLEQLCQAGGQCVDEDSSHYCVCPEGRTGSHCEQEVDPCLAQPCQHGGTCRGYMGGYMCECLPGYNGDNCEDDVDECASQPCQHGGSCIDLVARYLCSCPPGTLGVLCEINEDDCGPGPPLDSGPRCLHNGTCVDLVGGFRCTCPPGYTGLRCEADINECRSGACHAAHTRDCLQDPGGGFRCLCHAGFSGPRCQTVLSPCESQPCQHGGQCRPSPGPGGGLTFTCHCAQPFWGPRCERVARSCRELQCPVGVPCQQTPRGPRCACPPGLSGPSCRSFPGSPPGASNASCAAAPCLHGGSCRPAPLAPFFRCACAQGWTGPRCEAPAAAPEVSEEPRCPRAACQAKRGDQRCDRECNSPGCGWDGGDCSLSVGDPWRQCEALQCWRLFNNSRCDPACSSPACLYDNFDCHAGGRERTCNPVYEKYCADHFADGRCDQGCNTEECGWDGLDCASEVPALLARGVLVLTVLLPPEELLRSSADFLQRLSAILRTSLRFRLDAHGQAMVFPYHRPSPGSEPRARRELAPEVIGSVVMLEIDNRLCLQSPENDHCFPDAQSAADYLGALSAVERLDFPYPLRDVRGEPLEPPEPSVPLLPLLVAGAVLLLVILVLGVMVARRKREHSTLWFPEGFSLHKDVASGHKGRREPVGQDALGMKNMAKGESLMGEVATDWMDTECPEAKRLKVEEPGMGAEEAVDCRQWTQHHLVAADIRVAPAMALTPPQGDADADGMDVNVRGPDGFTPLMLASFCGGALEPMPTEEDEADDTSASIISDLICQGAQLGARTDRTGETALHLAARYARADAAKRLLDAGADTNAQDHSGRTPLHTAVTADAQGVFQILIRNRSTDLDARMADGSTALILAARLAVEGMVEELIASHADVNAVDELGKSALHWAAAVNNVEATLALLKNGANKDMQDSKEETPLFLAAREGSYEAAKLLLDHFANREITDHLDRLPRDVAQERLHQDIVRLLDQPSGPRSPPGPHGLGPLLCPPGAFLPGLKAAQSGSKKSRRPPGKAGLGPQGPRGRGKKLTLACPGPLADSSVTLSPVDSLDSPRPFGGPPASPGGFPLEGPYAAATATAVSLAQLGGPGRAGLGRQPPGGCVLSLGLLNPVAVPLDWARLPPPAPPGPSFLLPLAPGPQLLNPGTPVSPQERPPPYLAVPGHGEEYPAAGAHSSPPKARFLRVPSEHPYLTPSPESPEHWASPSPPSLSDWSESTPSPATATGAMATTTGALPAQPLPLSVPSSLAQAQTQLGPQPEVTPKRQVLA

As to `O=C1C2C=CC(C(O)C(c3ccccc3)c3ccccc3)N(Nc3ccc([N+](=O)[O-])cc3)C2C(=O)N1c1ccccc1` (stereo not given), the composite z-score in assay [1] was found to be 0.141; in [2] it was 0.311; in assay [3], 0.138; in assay [4], 1.16; in [5], 1.64; in [6] it was 1.84. The composite z-score in assay [7] is 1.27; in [9] it was 1.37; in assay [10], -0.0994; in assay [11] it was 1.38; in assay [15], 3.67; in assay [17] it was 0.109. In addition, the composite z-score in assay [18] is -0.181; in [19] it was 1.07; in assay [20], 0.121. The z-score in assay [8] was 0.117 (inactive); in assay [12] it was 0.384 (inactive); in assay [13], 1.86 (inactive); in assay [14], 2.85 (inactive); in assay [16], -0.07 (inactive).
For the compound `COC(=O)C1=CC(c2ccc(CO)cc2)=CC(c2cccs2)N(Cc2cccc(OC(F)(F)F)c2)C=C1C(=O)OC` (stereo not given), the composite z-score in assay [1] is -0.0169; in assay [2], 1.41; in [3], -0.0375; in assay [4], 0.862; in assay [5], 1.17; in assay [6], 2.03. Moreover, the composite z-score in [7] stood at 1.17; in assay [9], 0.48; in assay [10] it was 0.0866; in assay [11] it was 1.27; in assay [15], 3.31; in [17] it was 0.006. Besides, the composite z-score was -0.0249 in [18], 1.13 in assay [19] and -0.0187 in assay [20]. In addition, the z-score in assay [8] was -0.497 (inactive); in assay [12], -0.107 (inactive); in assay [13] it was -1.75 (inactive); in assay [14], 0.434 (inactive); in [16], 0.241 (inactive).
For the compound `CN1CCC(CCCO)=CC1C1CC1` (stereo not given), the composite z-score in [1] was -0.389; in assay [2], 1.39; in assay [3] it was -0.199; in [4], -0.856; in assay [5], -1.13; in assay [6], -0.345. The composite z-score was 0.743 in assay [7]; -0.287 in [9]; -0.251 in assay [10]; 0.608 in assay [11]; -0.463 in assay [15]; -0.308 in assay [17]. The composite z-score is 0.724 in assay [18], 0.0618 in [19] and -0.104 in assay [20]. Further, the z-score was -0.901 (inactive) in assay [8]; -0.477 (inactive) in assay [12]; -0.851 (inactive) in assay [13]; -0.761 (inactive) in [14]; 1.08 (inactive) in assay [16].
Take `CCOC(=O)C[C@H]1[C@H](OC(=O)c2cc3ccccc3oc2=O)[C@@H](NC(=O)c2ccc3ccccc3c2)c2cc(OCCCO)ccc2N1C(=O)c1ccc2ccccc2n1`: the composite z-score in assay [1] is -0.522; in [2], 0.128; in [3], -0.0336; in assay [4] it was 1.11; in assay [5], 1.09; in [6], 0.384. In addition, the composite z-score in assay [7] was 1.03; in assay [9], 0.518; in assay [10] it was -0.0994; in assay [11], 0.154; in assay [15], 0.868; in assay [17], -0.225. The figures for the composite z-score in assay [18], in assay [19] and in assay [20] were 0.956, 1.03 and 0.0768, respectively. Besides, the z-score is -0.881 (inactive) in [8]; -0.653 (inactive) in [12]; -0.777 (inactive) in assay [13]; -0.31 (inactive) in assay [14]; 2.45 (inactive) in assay [16].
`CCOC(=O)C1=CC[C@@H](c2ccc(-c3ccc(OCc4ccccc4)cc3)c(OC)c2)N(S(=O)(=O)c2ccc(C)cc2)[C@H]1c1ccccc1`: the composite z-score was -0.216 in [1]; 0.448 in [2]; 0.0188 in [3]; 0.668 in [4]; 1.49 in assay [5]; 1.36 in [6]. Besides, the composite z-score was found to be 0.952 in assay [7]; 0.9 in assay [9]; 0.314 in assay [10]; 1.46 in assay [11]; 2.93 in assay [15]; 0.158 in [17]. In addition, the figures for the composite z-score in assay [18], in [19] and in assay [20] were 0.73, 1.09 and -0.0255, respectively. The z-score in [8] is 0.141 (inactive); in assay [12] it was -0.534 (inactive); in [13], -1.27 (inactive); in [14], 3.66 (inactive); in assay [16], -0.0642 (inactive).
